Laboratory results reported in PubChem BioAssay.
Active and inactive are the calls of the source.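 The calls were made as follows, unless noted: active = NADPH fluorescence slope more negative than the mean of all samples by about 3 SD, 99.7% confidence; inactive = the rest.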

Columns and labels:
[1] = reduction of polyQ htt aggregates in cells – imaging, exon1htt(103Q)mCFP cells, high-content imaging, primary screen (AID 483;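 active = visual image review flags a hit and inhibition of aggregation exceeds 20%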;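 also: compound exposure lasted 3 days before fixation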;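 as to nuclei count: percent of the per-plate median nuclei count of sample wells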); conditions: exon1htt(103Q)mCFP cell line, aggregate imaging, at 2 µM; inhibition of aggregation: stronger effect = higher value; nuclei count: measured here: cell count, toxicity
[2] = endothelial E-selectin expression blockers – imaging, HUVEC, immunofluorescence, MLSMR starter and 10KST1 sets, primary screen (AID 487;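 active = visually confirmed hit in the image check and inhibition above 20%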;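 as to inhibition: signal is fraction of cell area covered by stained E-selectin grains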;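 as to nuclei count: 100% = median nuclei count of all wells on the same plate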); conditions: HUVEC TNFalpha-induced E-selectin immunofluorescence imaging, at 2 µM; inhibition: stronger effect = higher value; nuclei count: measured here: cell number, toxicity
[3] = target: Voltage-gated potassium channel subunit beta-2 (Rattus norvegicus) (UniProt P62483); test: inhibitors of rat Kvbeta2 reductase activity – biochemical, NADPH fluorescence, primary screen (AID 622;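 active = fluorescence slope higher than the sample average by over 3 SD, cut at about -0.22 in these data, passing the limit was not always enough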;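 also: slope of raw intensity against log time taken from 70 to 1610 s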); conditions: recombinant KvBeta, 4-cyanobenzaldehyde reduction, at 10 µM, stronger effect = higher value
[4] = target: Voltage-gated potassium channel subunit beta-2 (Rattus norvegicus) (UniProt P62483); test: enhancers of rat Kvbeta2 NADPH turnover – biochemical, NADPH fluorescence, primary screen (AID 623); conditions: Recombinant KvBeta, NADPH fluorescence decrease slope, 10 min; at 10 µM; stronger effect = lower value;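 also: fluorescence intensity change per second fitted from 20 to 320 s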
[5] = target: Muscarinic acetylcholine receptor M4 (Homo sapiens) (UniProt P08173); test: M4-linked GIRK flux change, two-sided – cell-based, HEK293 M4/GIRK, thallium flux, BTC-AM, M4 allosteric agonist project, primary screen (AID 625;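 active = fluorescence slope after compound addition differing from the mean of all tested samples at 99.7% confidence, mostly higher but some lower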;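 also: thallium influx through GIRK channels coupled to M4 in HEK293 cells with BTC-AM dye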); conditions: at 10 µM, actives lie on both sides
[6] = blockers of RIG-like receptor reporter activation – cell-based, Sendai virus stimulus, luciferase, 10K MLSCN set, TLR/RLR signaling modifier project, primary screen (AID 602276;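 active = inhibition at or above 50% at 10 µM; inactive = inhibition below 50%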;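 also: firefly luciferase from ISG56 promoter only with Renilla not read in this screen; 0% = Sendai virus plus DMSO and 100% = medium plus DMSO without virus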); conditions: HEK293 RL24 IRF3 luciferase reporter, at 10 µM, stronger effect = higher value
[7] = TLR3 IRF3 reporter activation blockers – cell-based, poly I:C stimulus, luciferase, 10K MLSCN set, primary screen (AID 602277;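 active = inhibition of the reporter signal at or above 50%; inactive = inhibition below 50%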); conditions: HEK293-TLR3 RL24 IRF3 luciferase reporter, at 10 µM, stronger effect = higher value
[8] = target: Alpha-2C adrenergic receptor (Homo sapiens) (UniProt P18825); test: compounds altering alpha2C-coupled GIRK flux – cell-based, HEK293 alpha2C/GIRK1/2, thallium flux, primary screen (AID 624;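 active = fluorescence slope after compound addition differing from the mean of all screened samples at 99.7% confidence, in either direction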;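 also: slope of fluorescence ratio to pre-addition baseline per second over 15 to 24 s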); conditions: thallium flux BTC fluorescence, at 10 µM, actives lie on both sides
[9] = Primary imaging screen for DUSP6 inhibitors that restore phospho-Erk in transfected HeLa cells, chemical complementation (AID 609;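 active = compounds giving at least 50% inhibition in the cell-based MKP-3 phosphatase rescue imaging test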;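 as to inhibition: phospho-Erk level distribution per well compared with pooled transfected vehicle control wells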); conditions: HeLa MKP-3 transfected, phospho-Erk imaging KS statistic, at 10 µM, cells stimulated with TPA for 15 min
[10] = target: Dual specificity protein phosphatase 6 (Homo sapiens) (UniProt Q16828); test: as above; conditions: HeLa MKP-3 transfected, phospho-Erk imaging KS statistic; at 10 µM; stronger effect = higher value; cells stimulated with TPA for 15 min
[11] = inhibitors of larval lipid processing in zebrafish, primary screen, whole organism, PED6 fluorescence, gall bladder and intestine (AID 686;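 active = a full or partial loss of lipid-probe fluorescence in the fish gall bladder, intestine or both, judged by eye; inactive = no fluorescence loss, or compound toxic to the fish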;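 also: larvae 5 to 7 days old with five fish per well; signal comes from phospholipase A2 cleavage of quenched PED6 carried via bile; overnight exposure to compound and PED6 before scoring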); conditions: Zebrafish larvae PED6 lipid processing, fluorescence scoring; screened at 20 µM (by protocol)
[12] = loss of swimming-algae plug formation – whole organism, Chlamydomonas reinhardtii, WT vs cilia-less mutant, absorbance, 96-well, primary screen (AID 463189;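 active = inhibition at or above 50% relative to wild type and mutant plate controls; inactive = inhibition below 50%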;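 also: 0% = wild type cc124 cells in DMSO and 100% = ciliumless bld1 mutant cells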); conditions: Chlamydomonas reinhardtii gravitaxis, OD600 absorbance, 2 days; at 10 µM; stronger effect = higher value

Sequence of Voltage-gated potassium channel subunit beta-2 (Rattus norvegicus) (P62483 whole entry, looked up): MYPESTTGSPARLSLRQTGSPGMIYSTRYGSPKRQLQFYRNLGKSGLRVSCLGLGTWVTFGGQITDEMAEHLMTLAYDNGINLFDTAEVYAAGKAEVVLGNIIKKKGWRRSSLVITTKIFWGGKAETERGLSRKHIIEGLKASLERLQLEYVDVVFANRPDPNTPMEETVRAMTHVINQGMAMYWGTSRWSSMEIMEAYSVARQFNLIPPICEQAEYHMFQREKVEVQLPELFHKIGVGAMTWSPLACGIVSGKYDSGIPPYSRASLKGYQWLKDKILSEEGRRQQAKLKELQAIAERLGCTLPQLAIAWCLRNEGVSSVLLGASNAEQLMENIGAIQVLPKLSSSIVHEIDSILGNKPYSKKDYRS
Sequence of Alpha-2C adrenergic receptor (Homo sapiens) (P18825 whole entry, looked up): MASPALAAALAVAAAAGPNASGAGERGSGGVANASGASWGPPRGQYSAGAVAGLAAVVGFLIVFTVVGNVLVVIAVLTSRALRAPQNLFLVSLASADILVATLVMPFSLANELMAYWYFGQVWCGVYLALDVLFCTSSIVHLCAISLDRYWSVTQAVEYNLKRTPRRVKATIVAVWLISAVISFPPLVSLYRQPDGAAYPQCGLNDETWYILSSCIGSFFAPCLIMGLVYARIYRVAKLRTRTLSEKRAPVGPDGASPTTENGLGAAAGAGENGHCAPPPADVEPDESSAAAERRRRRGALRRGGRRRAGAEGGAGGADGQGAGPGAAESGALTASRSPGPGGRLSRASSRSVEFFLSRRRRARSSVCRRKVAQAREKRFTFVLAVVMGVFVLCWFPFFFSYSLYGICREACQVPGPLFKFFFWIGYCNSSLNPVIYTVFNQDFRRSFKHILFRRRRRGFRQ
Sequence of Muscarinic acetylcholine receptor M4 (Homo sapiens) (P08173 whole entry, looked up): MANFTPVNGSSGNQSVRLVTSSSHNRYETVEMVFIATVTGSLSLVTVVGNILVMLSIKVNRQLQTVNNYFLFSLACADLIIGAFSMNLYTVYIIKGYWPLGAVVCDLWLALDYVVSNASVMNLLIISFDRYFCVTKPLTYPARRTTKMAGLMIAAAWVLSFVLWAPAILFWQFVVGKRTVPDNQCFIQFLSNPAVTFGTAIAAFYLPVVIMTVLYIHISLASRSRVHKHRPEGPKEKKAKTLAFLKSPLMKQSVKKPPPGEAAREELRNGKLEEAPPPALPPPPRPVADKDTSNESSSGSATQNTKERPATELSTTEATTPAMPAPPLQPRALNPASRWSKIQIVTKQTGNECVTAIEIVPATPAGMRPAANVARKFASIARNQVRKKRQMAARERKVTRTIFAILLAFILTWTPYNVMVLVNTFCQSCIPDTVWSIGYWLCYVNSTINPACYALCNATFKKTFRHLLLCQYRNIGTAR
Sequence of Dual specificity protein phosphatase 6 (Homo sapiens) (Q16828 whole entry, looked up): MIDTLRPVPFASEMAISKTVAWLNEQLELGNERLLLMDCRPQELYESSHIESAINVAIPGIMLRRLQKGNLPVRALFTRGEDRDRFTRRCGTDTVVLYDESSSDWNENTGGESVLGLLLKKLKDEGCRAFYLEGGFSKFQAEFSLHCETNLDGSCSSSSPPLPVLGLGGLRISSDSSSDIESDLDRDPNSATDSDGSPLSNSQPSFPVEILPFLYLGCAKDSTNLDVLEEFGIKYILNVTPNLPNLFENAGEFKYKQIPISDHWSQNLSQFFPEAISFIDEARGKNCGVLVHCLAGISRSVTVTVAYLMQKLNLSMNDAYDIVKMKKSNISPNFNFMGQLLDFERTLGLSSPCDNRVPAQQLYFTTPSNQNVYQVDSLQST

Structure (SMILES) | inhibition of aggregation [1] | nuclei count [1] [%] | inhibition [2] | nuclei count [2] [%] | fluorescence slope [3] | NADPH fluorescence slope [4] | fluorescence slope [5] | inhibition [6] | inhibition [7] | slope [8] | z-score ([9]; measured here: cell density z-score) | z-score ([9]; measured here: nuclear c-Myc green intensity z-score) | z-score ([9]; measured here: nuclear pErk red intensity z-score, stronger effect = higher value) | inhibition [10] | outcome [11] | inhibition [12]
O=C(CN(Cc1ccco1)C(=O)CNS(=O)(=O)c1ccc(Cl)cc1)NCc1ccc(F)cc1 | -10.4% (inactive) | 97.5 | -185% (inactive) | 159 | -0.567 (inactive) | -6.4e-06 (inactive) | 0.00551 (inactive) | 22.1% (inactive) | 27.5% (inactive) | – | – | – | – | – | – | –
COc1ccc(CNC(=O)COC(=O)c2n[nH]c3ccccc23)cc1OC | -22.1% (inactive) | 108 | -287% (inactive) | 171 | -0.382 (inactive) | 1.4e-05 (inactive) | – | 6.09% (inactive) | -3.54% (inactive) | 0.00438 (inactive) | – | – | – | – | – | –
COc1ccc(-n2c(C)c(C(C)=O)c3cc(O)ccc32)cc1 | – | – | 4.2% (inactive) | 135 | -0.4 (inactive) | -4.1e-05 (inactive) | 0.00708 (inactive) | – | – | – | -0.551 | -0.198 | 0.861 | 9.39% (inactive) | inactive | 30.2% (inactive)
O=C1[C@@H]2C(c3ccccc3Cl)=NO[C@@H]2C(=O)N1Cc1ccccc1 | -2.9% (inactive) | 90.6 | -238% (inactive) | 213 | -0.328 (inactive) | -5.7e-05 (inactive) | – | 9.22% (inactive) | 12.2% (inactive) | 0.00529 (inactive) | – | – | – | – | – | –
